Hits are enriched below; roughly 3.4% of the tested compounds scored in any of these assays.
KLK7 zymogen act: proKLK7 (human) activation, primary screen; P49862; purified proKLK7, EDANS-DABCYL substrate fluorescence; 100% is mature enzyme control, 0% vehicle; 370,000 compounds, 0.9% hits; AID 652039; activation, % at 7 µM;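 active = activation above the mean of all tested compounds plus 3 SD, computed per campaign excluding outliers beyond control limits, cut at about 13% in these data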
PLC-gamma1 inh: blocks human PLC-gamma1 enzyme activity; P19174; purified PLC-gamma1, fluorogenic substrate, fluorescence; inhibition, % at 12.2 µM; 370,000 compounds, 0.84% hits; AID 720700; in the data active = inhibition above about 9.5%
ADAM17 inh: inhibitors of human ADAM17 | P78536 | recombinant ADAM17, EDANS/DABCYL FRET peptide cleavage | inhibition, % at 6.95 µM | 370,000 compounds, 0.83% hits | AID 720648;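 active = inhibition above the mean of compounds lying between control limits plus 3 SD, set per campaign, cut at about 8.5% in these data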;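 also: 0% = DMSO-only wells as the low control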
Target sequence (P78536 215-824 limits assumed): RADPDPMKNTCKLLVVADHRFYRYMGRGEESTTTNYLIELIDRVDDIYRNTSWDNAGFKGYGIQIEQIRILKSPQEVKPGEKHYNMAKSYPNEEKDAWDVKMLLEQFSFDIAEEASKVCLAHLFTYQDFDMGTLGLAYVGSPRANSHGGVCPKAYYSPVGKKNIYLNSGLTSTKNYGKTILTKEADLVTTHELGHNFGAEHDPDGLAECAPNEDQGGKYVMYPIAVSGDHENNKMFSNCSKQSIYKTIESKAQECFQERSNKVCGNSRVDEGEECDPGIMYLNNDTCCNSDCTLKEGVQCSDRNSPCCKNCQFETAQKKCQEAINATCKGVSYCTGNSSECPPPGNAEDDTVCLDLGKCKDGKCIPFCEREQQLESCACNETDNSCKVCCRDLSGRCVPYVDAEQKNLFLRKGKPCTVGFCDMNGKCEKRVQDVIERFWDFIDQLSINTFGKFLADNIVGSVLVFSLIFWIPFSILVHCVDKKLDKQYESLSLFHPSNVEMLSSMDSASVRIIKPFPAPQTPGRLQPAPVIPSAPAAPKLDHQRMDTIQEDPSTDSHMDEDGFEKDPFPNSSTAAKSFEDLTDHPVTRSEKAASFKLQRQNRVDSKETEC
ADAM10 inh: inhibits human ADAM10 | recombinant ADAM10, EDANS/DABCYL FRET peptide cleavage, 3 h | inhibition, % at 7 µM | 370,000 compounds, 0.62% hits | AID 720582;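 active = inhibition above a per-campaign cutoff equal to the mean of compounds falling between control-based bounds plus 3 SD, cut at about 20% in these data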;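 also: 0% = DMSO wells while the 100% control is not disclosed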
PLC-beta3 inh: inhibitors of human phospholipase C beta3; Purified PLC-beta3, fluorogenic substrate, fluorescence; AID 720704; Q01970; inhibition, % at 12.2 µM; 370,000 compounds, 0.18% hits; in the data active = inhibition above about 11%;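 also: 0% = median of compound wells on plate and 100% = full blocker control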
sPLA2-III inh: Inhibits HGIII-sPLA2 liposome hydrolysis, primary screen | inhibition, % at 12.2 µM | 370,000 compounds, 0.56% hits | QFRET BODIPY PC-A2 liposome hydrolysis, fluorescence | AID 743126;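 active = inhibition above mean plus 3 SD of compounds lying within the high and low control bounds, cut at about 19% in these data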;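 also: 0% = median of test compound wells and 100% = no enzyme DMSO wells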
proKLK7 act conf: confirmation of human kallikrein-7 zymogen activators. AID 686949. 3,200 compounds, 68% hits. shares compounds with KLK7 zymogen act. purified proKLK7, EDANS-DABCYL substrate fluorescence; scaled: vehicle 0, mature enzyme 100. activation, % at 7 µM;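 active = activation, as change over the incubation, above the mean of all tested compounds plus 3 SD, cut at about 13% in these data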
EDANS-DABCYL int: optically interferes with EDANS-DABCYL signal, flagging KLK7 hits; shares compounds with KLK7 zymogen act; EDANS-DABCYL substrate fluorescence interference, no enzyme, 4 h; solvent 0%, active enzyme control 100%; activation, % at 7 µM; 3,200 compounds, 80% hits;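 active = activation above the all-compound mean plus 3 SD, ignoring values outside control-based bounds, cut at about 4.8% in these data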;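 also: value is the 4 h activation minus the activation read at time zero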
EDANS interf: EDANS fluorescence interference in dose response, no enzyme | shares compounds with KLK7 zymogen act | EDANS-DABCYL peptide fluorescence interference | EC50, µM | 250 compounds, 20% hits;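 active = compounds that raise the fluorescence signal in this interference counterscreen, with EC50 at or below 10 µM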;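 also: intact quenched peptide substrate alone read at 355 nm excitation and 520 nm emission; signal is fluorescence gain from T0 to T4 after four hours at room temperature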
Active calls of the source: *; i = inactive; nt = no result given.

SMILES | KLK7 zymogen act | PLC-gamma1 inh | ADAM17 inh | ADAM10 inh | PLC-beta3 inh | sPLA2-III inh | proKLK7 act conf | EDANS-DABCYL int | others
Cc1oc2c(CN3CCOCC3)c(O)ccc2c(=O)c1-c1ccccc1 | 72.5* | i | -344.9 | i | i | -5.5 | 22.6* | 30.2*
COc1ccc(/C=C2\SC(N)=NC2=O)cc1Br | 0.5 | -3.3 | -4.7 | -2.2 | -14.4 | -0.3 | nt | nt
N#CC1(c2ccccc2)CCC(=O)N1Cc1ccccc1 (stereo not drawn) | -0.7 | 1.4 | -0.5 | 1.7 | -4.9 | -3.2 | nt | nt
COc1cc2c(cc1OC)C(C1C(=O)CC(C)CC1=O)N(C(=O)CCl)CC2 (stereo not drawn) | 213.2* | i | -221.7 | i | i | -11.3 | 8.8 | 9.7*
Cc1cccc(N2CCN(C(=O)c3ccc4c(=O)[nH]c5c(C(=O)NC6CCCC6)sc(=S)n5c4c3)CC2)c1C | -0.1 | -3.9 | -1.9 | -5.1 | -0.9 | -5.4 | nt | nt
CN(CCn1ccnc1)Cc1cn(Cc2ccccc2)nc1-c1ccc2c(c1)OCO2 | 0.2 | 1.4 | 1.1 | 1.1 | -6.0 | -20.2 | nt | nt
COCCN(C(=O)Cc1cccs1)c1nnc(-c2ccncc2)s1 | 17.3* | -8.0 | -25.7 | -74.3 | -9.3 | -12.9 | 40.0* | 42.2*
COc1ccc(CC(N)c2csc(Nc3ccc(S(C)(=O)=O)cc3)n2)cc1 (stereo not drawn) | 26.9* | -18.7 | -7.4 | -67.6 | -29.2 | 18.9 | -3.3 | -4.1
COc1cc(N/C(N)=N/c2nc(C)cc(C)n2)cc(OC)c1 | 13.8* | -377.0 | -9.6 | -21.5 | -482.6 | -3.2 | -0.1 | -0.1
CC(C)C[C@H](NC(=O)c1nc[nH]c1C(=O)N[C@@H](CCCCNC(=O)OC(C)(C)C)C(=O)OC(C)(C)C)C(=O)OCc1ccccc1 | 0.6 | -0.5 | 2.8 | 11.0 | 3.5 | -21.0 | nt | nt
COCCN(CC(=O)Nc1cccc(C)c1C)C(=O)CN1C(=O)NC2(CCCCC2)C1=O | 0.3 | 3.5 | -3.7 | -18.1 | -7.7 | 11.7 | nt | nt
COc1ccc2nc(NC(=O)c3cccs3)sc2c1 | 25.5* | -160.8 | -165.7 | -357.6 | -181.9 | -13.6 | 1.6 | 1.3
Cc1ccc(C2N(c3ccc(Cl)cc3)C(=O)N3CCCN23)cc1 (stereo not drawn) | 0.1 | -2.6 | -0.6 | -2.0 | -4.1 | 1.8 | nt | nt
O=C(COC(=O)/C=C/c1ccccc1)NCC1CCCO1 (stereo not drawn) | -0.3 | 2.3 | -2.0 | 2.1 | 3.7 | 2.5 | nt | nt
CCC1(C)Cc2ccccc2-c2nc(NCCO)n(-c3ccccc3)c(=O)c21 (stereo not drawn) | 26.3* | i | i | i | i | -2.9 | -70.3 | -82.4
O=c1oc2c3c4c(cc2s1)CCCN4CCC3 | -0.9 | -54.8 | -2.4 | -2.4 | -65.0 | 3.4 | nt | nt
Cc1cc(N2CCN(C)CC2)nc2ccc(NC(=S)N3CCN(c4ccc(Cl)cc4)CC3)cc12 | 15.0* | -235.4 | -188.9 | -435.2 | -342.6 | 0.7 | 1.8 | 3.0
O=S(=O)(c1ccccc1)N1CCN=C1SCc1ccc(Cl)c(Cl)c1 | 0.1 | -1.6 | 5.0 | 13.0 | 1.4 | -13.8 | nt | nt
CC(Nc1ccc2c(c1)OCCO2)C(=O)Nc1ccc2c(c1)OCO2 (stereo not drawn) | 48.9* | 3.5 | -8.8 | -7.0 | -6.9 | 8.6 | 39.4* | 51.8*
CSc1ccccc1OCc1cc(C(=O)N2CCN(c3ccccc3)CC2C)no1 (stereo not drawn) | -0.7 | 1.1 | 4.1 | 2.2 | -8.3 | -4.6 | nt | nt
O=C(NCCCN1CCCC1=O)c1cc(-c2ccc(F)cc2)nc2ccccc12 | -0.2 | -77.1 | -34.6 | -118.9 | -97.1 | 7.3 | nt | nt
Cc1noc(C)c1COC(=O)c1cccc(S(=O)(=O)N2CCOCC2)c1 | -0.5 | 5.4 | -5.4 | 4.1 | -3.0 | 7.0 | nt | nt
Cc1ccc(NC(=O)CN(C)C(=O)C(C)OC(=O)c2ccccc2NCCO)cc1 (stereo not drawn) | 21.0* | i | i | i | i | -5.0 | -2.5 | -0.8
Cc1nnc(NC(=O)c2ccc(C)c(S(=O)(=O)N3CCOCC3)c2)s1 | 0.1 | 1.6 | -1.2 | -3.3 | 0.6 | 4.7 | nt | nt
CC(=O)c1ccc(Sc2ccccc2N)c([N+](=O)[O-])c1 | 15.5* | -103.7 | -70.8 | -98.8 | -147.5 | 1.4 | 6.8 | 3.3
SMILES | KLK7 zymogen act | PLC-gamma1 inh | ADAM17 inh | ADAM10 inh | PLC-beta3 inh | sPLA2-III inh | proKLK7 act conf | EDANS-DABCYL int | others
COc1cccc(NC(=O)CSc2nc3c(sc4ccccc43)c(=O)n2CCN(C)C)c1 | 14.4* | -39.6 | -242.7 | i | -61.5 | -1.3 | 2.7 | 4.0
COC(=O)C1=C(C)N(Cc2ccccc2C(F)(F)F)C(=NCc2cc(OC)c(OC)c(OC)c2)NC1c1ccc(Cl)cc1 (stereo not drawn) | 0.0 | 0.3 | 0.8 | -6.5 | 1.2 | -16.1 | nt | nt
COc1ccc(/C=C/C(=O)Nc2ccncc2)cc1OC | 17.4* | -338.5 | -169.7 | -497.1 | -414.1 | 7.4 | 12.8* | 13.1*
NC1(N2SC(S)=C3CCCC=C32)CCCCC1 | 0.6 | 0.5 | -0.6 | 0.7 | -3.6 | 1.7 | nt | nt
Cc1oc2c(CN3CCCCC3)c(O)ccc2c(=O)c1-c1ccc(Cl)cc1 | 38.3* | i | -399.2 | i | i | 3.2 | 28.1* | 34.0*
COc1ccccc1NC(=O)COC(=O)c1[nH]c(=O)[nH]c(=O)c1N | 84.2* | -16.2 | -17.1 | -73.1 | -25.6 | 5.4 | 119.6* | 120.7*
CC(=O)C1=C(C)N(Cc2ccc(Br)cc2)C(=S)NC1c1cccc(Br)c1 (stereo not drawn) | -0.3 | 2.2 | 4.8 | 11.0 | -1.4 | -12.5 | nt | nt
O=C(NC12CC3CC(CC(C3)C1)C2)OCCNC1CCCCC1 | -0.2 | 2.4 | -4.6 | -6.5 | -8.0 | 8.5 | nt | nt
O=c1c2ccccc2nc2ccccn12 | 49.8* | i | i | i | i | 7.3 | 42.5* | 41.2*
O=C(CN1C(=O)NC2(CCCC2)C1=O)Oc1ccc2ccc(=O)oc2c1 | 67.0* | i | i | i | i | -4.8 | 63.1* | 71.6*
COc1ccc(C2C=C(c3ccccc3)Nc3nnnn32)cc1 (stereo not drawn) | 2.6 | -191.6 | -50.0 | -154.4 | -214.8 | -28.2 | nt | nt
Cc1nn(CCc2nn[nH]n2)c2nc(C(F)(F)F)cc(C(F)(F)F)c12 | 30.0* | -206.0 | -264.9 | i | -299.6 | 4.9 | 17.2* | 12.1* | EDANS interf=>69.5
